Among the data in PubChem BioAssay are composite z-score and z-score values, retold here.

The nature of experiment [1]: small molecules captured by biotinylated probe aFSTL3 – biochemical, small-molecule microarray, fluorescence 635/667, stem cell growth factor project, primary screen (AID 1064).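 Also: measures binding of the biotinylated anti-FSTL3 antibody to printed compounds.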 The following applies: higher = more signal.
Experiment [2] in a line: binders from COS7 lysate, DM2A8 probe, primary screen, torsin A project, cell lysate, small-molecule microarray, fluorescence 635/667 (AID 1065). The following applies: higher = more signal, COS7 lysate expressing mutant human TOR1A.
A short description of experiment [3]: small molecules captured by biotinylated probe aFGF2 – biochemical, small-molecule microarray, fluorescence 635/667, stem cell growth factor project, primary screen (AID 1067).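 Also: measures binding of biotinylated aFGF2 protein to printed compounds on slides; z-score merges feature fluorescence and signal-to-noise across triplicate slides.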 The following applies: higher = more signal.
The nature of experiment [4]: small molecules captured by biotinylated probe aFGF10 – biochemical, small-molecule microarray, fluorescence 635/667, stem cell growth factor project, primary screen (AID 1071).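 Also: score merges 667 nm spot intensity and signal to noise from triplicate slides.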 The following applies: higher = more signal.
The target of experiment [5] is Neurogenic locus notch homolog protein 2 (Homo sapiens) (UniProt Q04721). Kind of experiment: small molecules binding Notch2 protein – biochemical, small-molecule microarray, 635 nm fluorescence, stem cell growth factors, primary screen (AID 1073). As to conditions: higher = more signal.
Sequence of Neurogenic locus notch homolog protein 2 (Homo sapiens) (Q04721 whole entry, looked up, canonical isoform): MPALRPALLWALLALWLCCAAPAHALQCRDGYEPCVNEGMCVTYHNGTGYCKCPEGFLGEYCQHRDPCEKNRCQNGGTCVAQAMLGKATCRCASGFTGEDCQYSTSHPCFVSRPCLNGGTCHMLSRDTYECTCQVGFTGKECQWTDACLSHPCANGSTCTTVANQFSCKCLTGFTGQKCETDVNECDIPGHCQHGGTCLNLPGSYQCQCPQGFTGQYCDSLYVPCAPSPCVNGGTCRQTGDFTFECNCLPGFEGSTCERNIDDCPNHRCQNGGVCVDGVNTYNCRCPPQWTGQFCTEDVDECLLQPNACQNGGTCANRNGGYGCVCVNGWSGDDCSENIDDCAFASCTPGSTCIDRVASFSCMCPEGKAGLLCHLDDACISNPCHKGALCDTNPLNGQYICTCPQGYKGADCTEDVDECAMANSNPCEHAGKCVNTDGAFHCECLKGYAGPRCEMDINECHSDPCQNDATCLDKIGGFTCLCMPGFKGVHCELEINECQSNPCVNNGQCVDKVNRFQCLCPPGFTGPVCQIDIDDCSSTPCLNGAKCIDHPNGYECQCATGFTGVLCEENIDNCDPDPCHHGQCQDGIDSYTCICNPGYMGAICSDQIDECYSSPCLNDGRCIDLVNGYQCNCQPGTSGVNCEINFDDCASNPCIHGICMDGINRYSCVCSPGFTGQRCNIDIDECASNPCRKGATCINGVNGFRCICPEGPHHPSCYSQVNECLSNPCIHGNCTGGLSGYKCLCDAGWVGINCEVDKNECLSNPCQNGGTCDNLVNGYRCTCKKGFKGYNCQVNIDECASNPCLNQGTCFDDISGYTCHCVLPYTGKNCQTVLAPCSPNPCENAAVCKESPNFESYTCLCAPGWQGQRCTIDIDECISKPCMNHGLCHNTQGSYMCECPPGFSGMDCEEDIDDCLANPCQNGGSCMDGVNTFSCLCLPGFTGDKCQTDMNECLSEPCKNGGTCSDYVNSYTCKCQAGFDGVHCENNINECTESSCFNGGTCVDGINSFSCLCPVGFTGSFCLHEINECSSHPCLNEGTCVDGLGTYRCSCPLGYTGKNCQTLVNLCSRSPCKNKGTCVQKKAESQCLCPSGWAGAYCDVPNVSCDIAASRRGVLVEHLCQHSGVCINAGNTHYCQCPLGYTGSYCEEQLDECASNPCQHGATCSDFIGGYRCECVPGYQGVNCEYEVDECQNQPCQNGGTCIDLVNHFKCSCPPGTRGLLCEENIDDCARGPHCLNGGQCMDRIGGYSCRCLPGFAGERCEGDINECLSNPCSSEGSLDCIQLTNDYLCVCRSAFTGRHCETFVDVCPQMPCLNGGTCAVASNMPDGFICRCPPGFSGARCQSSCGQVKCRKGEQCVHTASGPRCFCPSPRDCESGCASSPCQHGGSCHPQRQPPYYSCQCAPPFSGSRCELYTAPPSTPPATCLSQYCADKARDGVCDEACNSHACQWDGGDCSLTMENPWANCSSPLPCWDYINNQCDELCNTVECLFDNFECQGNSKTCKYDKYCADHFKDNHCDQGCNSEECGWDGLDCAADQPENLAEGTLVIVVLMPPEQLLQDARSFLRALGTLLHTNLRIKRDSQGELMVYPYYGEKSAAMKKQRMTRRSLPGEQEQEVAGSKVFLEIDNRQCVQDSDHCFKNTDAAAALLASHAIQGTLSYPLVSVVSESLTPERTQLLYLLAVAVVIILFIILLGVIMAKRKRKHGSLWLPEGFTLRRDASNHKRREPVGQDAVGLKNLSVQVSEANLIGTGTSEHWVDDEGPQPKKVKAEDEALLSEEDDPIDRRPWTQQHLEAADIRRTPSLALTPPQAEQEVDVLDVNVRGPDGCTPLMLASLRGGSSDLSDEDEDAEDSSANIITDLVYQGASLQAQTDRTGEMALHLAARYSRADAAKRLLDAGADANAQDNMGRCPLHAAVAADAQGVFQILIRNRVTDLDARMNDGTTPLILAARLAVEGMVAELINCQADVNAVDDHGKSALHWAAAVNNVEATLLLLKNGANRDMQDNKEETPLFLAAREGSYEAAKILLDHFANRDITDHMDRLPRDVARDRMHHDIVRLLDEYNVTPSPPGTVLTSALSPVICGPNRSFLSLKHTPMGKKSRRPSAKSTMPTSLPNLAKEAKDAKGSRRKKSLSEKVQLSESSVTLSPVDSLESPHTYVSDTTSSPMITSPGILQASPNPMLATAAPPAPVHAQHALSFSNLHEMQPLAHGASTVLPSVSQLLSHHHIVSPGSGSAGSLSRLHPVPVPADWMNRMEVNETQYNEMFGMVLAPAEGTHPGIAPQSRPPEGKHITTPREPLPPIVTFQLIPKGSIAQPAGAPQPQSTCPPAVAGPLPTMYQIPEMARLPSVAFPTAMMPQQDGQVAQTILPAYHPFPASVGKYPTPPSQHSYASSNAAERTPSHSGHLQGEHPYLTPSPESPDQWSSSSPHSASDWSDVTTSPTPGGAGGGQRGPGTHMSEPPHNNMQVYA
The target in experiment [6] is Pro-neuregulin-1, membrane-bound isoform (Homo sapiens) (UniProt Q02297). The experiment in a line: small molecules binding neuregulin-1 protein – biochemical, small-molecule microarray, fluorescence 635/667, psychiatric disease protein project, primary screen (AID 1075).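 Also: score combines 667 nm spot fluorescence with signal to noise.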 The following applies: NRG1 binding, 635 nm fluorescence, higher = more signal.
Sequence of Pro-neuregulin-1, membrane-bound isoform (Homo sapiens) (Q02297 whole entry, looked up, the tested form may be a part, canonical isoform): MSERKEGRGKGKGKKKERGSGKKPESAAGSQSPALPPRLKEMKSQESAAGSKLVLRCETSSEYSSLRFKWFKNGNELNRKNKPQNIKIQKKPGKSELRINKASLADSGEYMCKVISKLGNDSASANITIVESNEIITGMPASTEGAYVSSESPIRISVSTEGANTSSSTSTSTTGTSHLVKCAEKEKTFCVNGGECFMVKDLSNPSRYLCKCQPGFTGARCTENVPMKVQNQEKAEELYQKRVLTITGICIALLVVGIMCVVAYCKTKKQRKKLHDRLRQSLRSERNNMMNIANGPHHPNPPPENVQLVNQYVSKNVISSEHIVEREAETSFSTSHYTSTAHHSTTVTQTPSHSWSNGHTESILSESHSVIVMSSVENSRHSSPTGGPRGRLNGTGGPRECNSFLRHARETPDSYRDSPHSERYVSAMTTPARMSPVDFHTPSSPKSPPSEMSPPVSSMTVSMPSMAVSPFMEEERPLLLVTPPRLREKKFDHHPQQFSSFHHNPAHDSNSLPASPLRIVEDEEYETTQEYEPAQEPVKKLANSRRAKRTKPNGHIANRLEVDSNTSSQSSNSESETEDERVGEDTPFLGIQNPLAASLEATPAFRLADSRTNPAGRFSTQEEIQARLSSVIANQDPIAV
Experiment [7] has as its system Neuregulin-1 EGF-like domain. The experiment in a line: small molecules binding NRG1 EGF domain – biochemical, small-molecule microarray, 635 nm fluorescence, primary screen (AID 1081).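 Also: binding of the protein to compounds printed on small-molecule microarray slides.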 The following applies: higher = more signal.
The nature of experiment [8]: FRG1 expression reporter modulators in myotubes – cell-based, C2C12 myotubes, firefly/Renilla luciferase, luminescence, FRG1 inhibition for FSHD, primary screen (AID 1084). As to conditions: FRG1 promoter luciferase, higher = more signal, called active from +8 up or from −8 down.
The nature of experiment [9]: small molecules captured by biotinylated probe aFST – biochemical, small-molecule microarray, fluorescence 635/667, stem cell growth factor project, primary screen (AID 1086).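 Also: score merges 667 nm fluorescence with signal-to-noise of each printed compound spot.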 The following applies: higher = more signal.
A short description of experiment [10]: binders of probe aHhip on microarray, primary screen, stem cell growth factor project, biochemical, small-molecule microarray, fluorescence 635/667 (AID 1087).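 Also: score merges spot fluorescence at 667nm with spot signal to noise ratio.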 The following applies: higher = more signal.

The structures appear in SMILES notation. The source made the active and inactive calls.

Take `C[C@H]1CC[C@@H](C(=O)O)N[C@@H]1c1ccc(C#Cc2ccccc2)cc1`: the composite z-score in experiment [1] was -0.214; in experiment [2] it was 0.0872; in experiment [3] it was 0.0166; in experiment [4], 0.505; in experiment [5], 1.32; in experiment [6], 0.736. Further, the figures for the composite z-score in experiment [7], in experiment [9] and in experiment [10] were 1.24, 0.316 and 0.176, respectively. Besides, the z-score in experiment [8] is 3.31 (inactive).
With `O=C1C[C@H](c2ccccc2)[C@H](c2ccc(Br)cc2)O1`, the composite z-score in [1] is -0.295; in [2], 0.246; in [3] it was -0.0761; in experiment [4], 0.289; in experiment [5], 0.0429; in [6], -0.482. Also, the composite z-score was -0.293 in experiment [7], 0.133 in [9] and -0.0994 in experiment [10]. For the same compound, in experiment [8], the z-score was -0.78 (inactive).
For `O=C1[C@H]2CCn3c(=O)n(Cc4cc5c(cc4Cl)OCO5)c(=O)n3[C@H]2[C@H](O)[C@@H]2O[C@H]12`, the composite z-score in [1] was 1.24; in experiment [2] it was -0.0222; in experiment [3], -0.162; in experiment [4], -0.244; in experiment [5] it was -0.382; in experiment [6] it was -0.156. Moreover, the composite z-score is 0.801 in experiment [7], -0.332 in [9] and 0.0156 in experiment [10]. Further, in experiment [8], the z-score is -0.162 (inactive).
As to `CCN1C(=O)[C@H]2[C@H]3[C@H](O)[C@H](O)CC(=NO[C@H](C)c4cn([C@H](CO)Cc5ccccc5)nn4)[C@@H]3CC[C@H]2C1=O`, the composite z-score in [1] is -0.907; in experiment [2], 0.0378; in experiment [3] it was -0.116; in [4] it was 1.08; in experiment [5], 1.01; in experiment [6], 0.782. Also, the figures for the composite z-score in [7], in [9] and in [10] were 0.934, 0.606 and -0.344, respectively. The z-score in experiment [8] was 0.804 (inactive).
As to `CC(C)CON=C1C[C@@H](O)[C@@H](O)[C@@H]2[C@@H]3C(=O)N([C@@H](C)c4ccccc4)C(=O)[C@@H]3CC[C@@H]12`, the composite z-score was 0.083 in experiment [1]; 0.114 in [2]; -0.145 in experiment [3]; 0.107 in [4]; 0.309 in experiment [5]; -0.104 in [6]. Besides, the composite z-score was -0.546 in experiment [7], 0.624 in experiment [9] and 0.0373 in [10]. Moreover, the z-score in [8] was 0.431 (inactive).
As for `CCN1C(=O)[C@H]2[C@H]3[C@H](O)[C@H](O)CC(=NOC[C@@H](O)COCc4ccco4)[C@H]3CC[C@H]2C1=O`, the composite z-score is -0.905 in experiment [1]; 2.38 in [2]; -0.318 in experiment [3]; -1.68 in experiment [4]; -0.886 in experiment [5]; -0.502 in experiment [6]. Besides, the composite z-score in experiment [7] is 0.456; in experiment [9] it was -0.104; in [10] it was 0.0578. Further, the z-score in experiment [8] is -0.172 (inactive).
`CC(CCN1CCCc2nc(C)c(C)cc21)=NOC[C@@H](O)COCc1ccco1`: the composite z-score was 2.02 in [1]; 3.09 in experiment [2]; 0.529 in [3]; 0.0131 in experiment [4]; 0.164 in experiment [5]; -0.0146 in [6]. The figures for the composite z-score in experiment [7], in [9] and in experiment [10] were 0.919, 2.79 and 3.19, respectively. The z-score in experiment [8] was 1.05 (inactive).
`CO[C@@H](C(C)C)[C@@H](C)C1OC(=O)CC1O` (stereo not given in full): the composite z-score is -0.156 in [1]; -0.126 in experiment [2]; -0.15 in experiment [3]; 0.0406 in experiment [4]; -0.402 in [5]; -0.361 in [6]. Also, the composite z-score is 0.625 in [7], -0.192 in [9] and -0.0193 in experiment [10]. Also, the z-score in experiment [8] was 0.35 (inactive).
Consider `COC(=O)CC=C[C@@H](C)[C@@H](C=NOC[C@@H](C)[C@H](OCc1ccccc1)C(C)C)NS(=O)(=O)c1ccc(C)cc1`, for which the composite z-score in [1] was -0.433; in experiment [2], 0.142; in [3] it was -0.0633; in experiment [4], -0.0494; in [5], -0.801; in experiment [6] it was -0.267. Moreover, the composite z-score is -0.332 in [7], -0.0646 in experiment [9] and -0.0003 in [10]. The z-score in experiment [8] is 0.539 (inactive).
On to `CC(C)[C@@H](OCc1ccccc1)[C@H](C)C=NO[C@@H](C)c1cn([C@H](CO)Cc2ccccc2)nn1`, for which the composite z-score in experiment [1] is -0.474; in experiment [2] it was 0.384; in experiment [3], 0.491; in experiment [4] it was 0.175; in [5], 0.301; in experiment [6], -0.236. The composite z-score was -0.419 in experiment [7], 0.155 in experiment [9] and -0.175 in [10]. Moreover, the z-score in [8] is 0.193 (inactive).
In the case of `O=C1C2=CC[C@H]3C(=O)N(Cc4ccccc4)C(=O)[C@H]3[C@H]2[C@H](O)[C@@H]2O[C@H]12`, the composite z-score is -0.291 in experiment [1]; -0.339 in experiment [2]; -0.132 in experiment [3]; 0.011 in experiment [4]; 0.0297 in experiment [5]; -0.0087 in experiment [6]. Besides, the composite z-score in experiment [7] is 0.281; in experiment [9], -0.351; in [10], 0.176. Also, in [8], the z-score was 6.64 (inactive).
With `CCOC(=O)CCN1C(=O)[C@H]2[C@H]3[C@H](O)[C@H](O)CC(=NO[C@@H]4O[C@H](CO)[C@@H](O)[C@H](O)[C@H]4O)[C@@H]3CC[C@H]2C1=O`, the composite z-score in experiment [1] is -0.512; in experiment [2], 1.86; in experiment [3] it was -0.129; in experiment [4], 1.04; in [5] it was 1.31; in experiment [6], 0.254. The composite z-score is 1.14 in experiment [7], 0.675 in [9] and -0.0296 in experiment [10]. For the same compound, the z-score in [8] is -0.389 (inactive).
For the compound `O=C1[C@H]2[C@H]3[C@H](O)[C@H](O)CC(=NO[C@@H]4O[C@H](CO)[C@@H](O)[C@H](O)[C@H]4O)[C@H]3CC[C@H]2C(=O)N1c1ccc(F)cc1F`, the composite z-score in experiment [1] was 0.552; in experiment [2] it was 0.75; in [3] it was 0.0159; in [4] it was 0.265; in experiment [5], 0.51; in experiment [6], -0.557. The composite z-score in [7] is -0.977; in experiment [9] it was 0.437; in experiment [10], -0.0296. For the same compound, the z-score in experiment [8] was 0.404 (inactive).
For `C[C@]12CCC3c4ccc(OCC5CO5)cc4CCC3C1CC[C@@H]2O` (stereo not given in full), the composite z-score in experiment [1] is 0.157; in experiment [2], 0.258; in experiment [3] it was -0.0415; in experiment [4], 0.381; in experiment [5], 1.04; in experiment [6], 0.703. Moreover, the composite z-score in experiment [7] is 1.07; in experiment [9] it was 0.473; in experiment [10], -0.0994. Also, the z-score in [8] was 1.05 (inactive).
For `CC(CCN1CCCc2nc(C)c(C)cc21)=NO[C@H](C)c1cn([C@@H]2COC[C@H]2O)nn1`, the composite z-score was -0.396 in experiment [1]; 1.37 in [2]; -0.0788 in experiment [3]; 0.359 in experiment [4]; 0.6 in experiment [5]; 0.0261 in [6]. The composite z-score in [7] was 1.17; in experiment [9], 0.3; in [10], -0.195. For the same compound, the z-score in [8] was 0.59 (inactive).
For the compound `CC(C)CON=C1C[C@@H](O)[C@@H](O)[C@@H]2[C@@H]3C(=O)N(Cc4ccc5c(c4)OCO5)C(=O)[C@@H]3CC[C@@H]12`, the composite z-score in experiment [1] is -0.345; in experiment [2], -0.142; in [3], 0.0138; in experiment [4] it was 0.11; in experiment [5] it was -0.0138; in experiment [6] it was 0.474. Besides, the composite z-score in experiment [7] is 0.814; in experiment [9], -0.141; in [10], 0.0659. Moreover, in experiment [8], the z-score was -0.197 (inactive).
For `O=C1[C@H]2[C@H]3[C@H](O)[C@H](O)CC(=NO[C@@H]4O[C@H](CO)[C@@H](O)[C@H](O)[C@H]4O)[C@@H]3CC[C@H]2C(=O)N1c1cccc(Oc2ccccc2)c1`, the composite z-score was -0.309 in experiment [1]; 0.21 in [2]; -0.125 in [3]; 0.649 in experiment [4]; 0.628 in experiment [5]; 0.495 in experiment [6]. For the same compound, the values for the composite z-score in [7], in experiment [9] and in experiment [10] were 1.02, 0.365 and 0.0373, respectively. The z-score in [8] was 0.423 (inactive).
